Compounds with a hit are over-represented: about 1.5% of the library has one in this group of screens.
V-ATPase pH – regulators of yeast V-ATPase proton transport | response, % at 10 µM | S. cerevisiae, pHLuorin cytosolic pH fluorescence | 0.37% of 350,000 active; in the data active means response mostly above about 7.3%, no sharp cut-off; inactive means mostly below about 5.4%; further: actives read high
NTR1 agonist – activates human neurotensin receptor 1 | P30989 | NTR1-U2OS beta-arrestin-GFP spot imaging, agonist mode | activation, % at 20 µM | 0.17% of 330,000 active | AID 493036;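 active means activation at or above 40% of the spot to cytoplasm intensity ratio, with at least 20 cells analyzed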;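 further: 0% = DMSO without peptide and 100% = 100 nM NTR1 peptide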
Target sequence (P30989 whole entry, looked up): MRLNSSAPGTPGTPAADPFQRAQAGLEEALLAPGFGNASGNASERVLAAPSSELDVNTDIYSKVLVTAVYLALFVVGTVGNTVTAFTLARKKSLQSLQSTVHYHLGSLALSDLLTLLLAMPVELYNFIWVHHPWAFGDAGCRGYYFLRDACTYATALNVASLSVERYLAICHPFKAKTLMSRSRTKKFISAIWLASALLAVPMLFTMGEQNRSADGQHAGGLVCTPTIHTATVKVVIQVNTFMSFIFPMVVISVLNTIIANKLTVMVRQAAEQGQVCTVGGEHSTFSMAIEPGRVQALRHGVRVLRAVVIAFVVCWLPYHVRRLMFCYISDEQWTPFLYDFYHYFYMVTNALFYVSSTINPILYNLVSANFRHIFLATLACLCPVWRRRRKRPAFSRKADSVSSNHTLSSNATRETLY
CRFBP-R2 block – CRF-BP/CRF-R2 complex antagonism; AID 588475; inhibition, % at 11.8 µM; 0.59% of 350,000 active; HEK293 CRF-R2/CRF-BP, CRF-induced calcium fluorescence;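 active means inhibition of the ligand-induced calcium signal above about 50% at the single tested concentration, limit read from the data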
CRFBP-R2 agonist – agonists of human CRF-binding protein/CRF-R2 receptor complex; HEK293 CRF-R2/CRF-BP, calcium dye fluorescence (FLIPR); percent of saturating CRF peptide response; activation, % at 13.2 µM; 0.46% of 350,000 active; AID 588473;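 active means activation of at least 50%, plus an integration ratio under a set limit after plate pattern correction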;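 further: plate controls were neutral control wells without compound for no effect and CRF at EC100 for full effect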
The depositor's hits bear a star; x = not tested or not shown.

SMILES	V-ATPase pH	NTR1 agonist	CRFBP-R2 block	CRFBP-R2 agonist
CCCc1cc(=O)[nH]c(SCC(=O)NC2(C#N)CCCCC2)n1	2	0	-4	-1
Cc1ccc(NC2=C/C(=N/S(=O)(=O)c3cccs3)c3ccccc3C2=O)cc1C	1	x	-4	1
CCOc1ccc(CCNC(=O)Cc2ccc(NC3=NC4CS(=O)(=O)CC4S3)cc2)cc1OCC (stereo unspecified)	3	0	25	-1
CCc1ccc(-c2cc3c(=O)n(CC(=O)NCCCN4CCC(Cc5ccccc5)CC4)nc(C)n3n2)cc1	6	21	101*	2
Cc1ccc(-c2nnc(SCC(=O)N(CC(C)C)c3c(N)n(Cc4ccccc4)c(=O)[nH]c3=O)n2N)cc1	1	0	12	0
CC(C)NC(=O)N(C)C[C@@H]1OCc2cn(nn2)CCCC(=O)N([C@H](C)CO)C[C@H]1C	-2	x	-5	0
COc1cccc2c1C(=O)c1c(O)c3c(c(O)c1C2=O)CC(O)(C(=O)CO)CC3OC1CC(N(C)C)C(O)C(C)O1 (stereo unspecified)	-1	x	-102	91*
COc1ccc2c(c1OC)C(=O)N1c3ccccc3COC21 (stereo unspecified)	0	3	67*	-2
COc1ccc(/C=N/NC(=O)c2ccc3ccccc3c2)cc1OS(=O)(=O)c1ccc(NC(C)=O)cc1	-1	3	6	8
CCCCOc1ccccc1C1C(C(=O)OC)=CN(CC)C=C1C(=O)OC	-3	0	59*	0
Cc1cccc(CSC(=N)N)c1	4	-1	3	-2
Cc1ccc(S(=O)(=O)c2c(C)cc(C)[nH]c2=O)cc1	3	-1	-2	1
COc1ccc(NC(=O)c2c(-c3ccccc3)noc2C)c(OC)c1	-1	-1	-10	-1
C[C@]12c3[nH]c4ccccc4c3CCN1C(=O)C(CC(=O)NCC13CC4CC(CC(C4)C1)C3)C[C@@H]2C(=O)N1CCOCC1 (stereo partly specified)	0	3	-48	55*
Cc1ccc(NC(=O)CSC(C)C(=O)OCC(=O)N2CCN(C(=O)c3ccco3)CC2)cc1 (stereo unspecified)	2	0	-7	1
O=C(CN(C(=O)CCC(=O)Nc1ccccn1)c1ccc(F)cc1)NCCc1ccccc1	-4	1	-7	-2
CCC1=NN2C(=N)/C(=C\c3cccn3-c3c(C)cccc3C)C(=O)N=C2S1	9	-1	-26	-2
CCc1nnc(N/N=C/c2ccc(N3CCC(C)CC3)c([N+](=O)[O-])c2)n1N	16*	1	2	-1
CC(=O)NCc1nc2ccccc2n1Cc1ccccc1F	4	-2	-11	-2
CC1(C(=O)NC(=S)NNC(=O)c2ccncc2)CCCCC1	1	0	33	81*
Cc1cc(C)c2nc3nc(C)c(C)cc3c(N)c2c1	-60	-1	111*	71*
CC(C)n1c(O)c(N=NC(=O)C2COc3ccccc3O2)c2ccccc21 (stereo unspecified)	3	5	68*	-6
CCOC(=O)C1CCN(C(=O)/C=C/c2ccccc2)CC1	1	0	6	0
N#CSC(c1ccccc1)c1nc2ccccc2[nH]c1=O (stereo unspecified)	5	2	-8	1
Cc1ccc(Nc2nc(-c3c(C)nc4ccccn34)cs2)cc1	-2	11	66*	-6
SMILES	V-ATPase pH	NTR1 agonist	CRFBP-R2 block	CRFBP-R2 agonist
Cc1ccc(N2C(=O)c3sc4nnc(C)c(=O)n4c3C2=O)cc1	-1	0	52*	-1
COc1ccc(N2CCN(C(=O)c3ccc4c(c3)CCN4S(=O)(=O)c3ccccc3)CC2)cc1	3	2	-5	11
CCCCON1C(=O)c2cccc3cccc(c23)C1=O	4	-1	99*	0
Cn1c(O)c(N=NC(=O)C2COc3ccccc3O2)c2ccccc21 (stereo unspecified)	5	3	-1	-2
O=[N+]([O-])c1ccc(N/N=C/c2sc(N3CCOCC3)nc2-c2ccccc2)c(S(=O)(=O)Nc2ccc(Cl)cc2)c1	-5	x	-55	83*
Cc1nn(-c2ccccc2)c(N)c1Sc1cccc([N+](=O)[O-])c1	0	2	21	1
Cc1ccc(-c2cc(C(=O)NCc3ccccn3)c3ccccc3n2)cc1C	-4	3	111*	-3
O=S(=O)(NC1CCCC1)c1ccc(S(=O)(=O)NC2CCCC2)cc1	2	1	-71	56*
COc1cc(OC)c(-c2c3cc(O)c(=O)cc-3oc3cc(O)c(O)cc23)cc1OC	-2	2	-138	171*
Oc1oc(-c2ccccc2)nc1C=Nc1ccccc1	-4	1	1	-1
Cc1nn(CC(=O)N(C)C2(C#N)CCCCC2)c(C)c1[N+](=O)[O-]	-6	0	-75	111*
CC1C(=O)C(C)C(c2cc(Cl)ccc2O)NC1c1cc(Cl)ccc1O (stereo unspecified)	0	60*	-24	3
COc1ccc(N(CC(=O)NN=C2CCN(C)CC2)S(=O)(=O)c2ccc(NC(C)=O)cc2)cc1	0	0	-2	0
Cc1nc2c(C(=O)NCCc3ccccc3)c[nH]n2c(=O)c1Cl	-2	0	51*	-3
Cn1c(=O)c(C(=O)NCc2ccccc2Cl)c(O)c2ccccc21	-4	1	65*	1
COc1ccc(OC)c(S(=O)(=O)N2c3ccccc3CC2C)c1 (stereo unspecified)	1	0	53*	-2
CN(CC(=O)Nc1ncn[nH]1)S(=O)(=O)c1cc(Cl)ccc1Cl	2	-2	9	-1
O=C(CSc1nnc(Nc2ccccc2)s1)NN1C(=O)NC2(CCCCC2)C1=O	-1	1	14	-2
COc1cccc(CN(C)C(=O)c2cccc(S(=O)(=O)N3CCN(c4ccccc4)CC3)c2)c1OC	1	x	117*	0
CN(C)/C=C1\C=C2C(=O)c3ccccc3N2C1=O	1	-2	-220	217*
Cc1cccc(C)c1-n1cccc1/C=C1/C(=N)N2C(=NC1=O)SN=C2S(C)(=O)=O	-3	2	59*	-1
Cc1ccc(N2C(=O)C3C(C(=O)c4ccccc4)=NN(c4ccccc4)C3C2=O)cc1 (stereo unspecified)	-10	1	-86	90*
CCOC(=O)C1(Cc2cccc(Cl)c2)CCCN(C(=O)CN2C(=O)CSC2=O)C1 (stereo unspecified)	-4	0	22	1
CC1CC(=O)Nc2ccccc2N1C(=O)Cn1cnc2ccccc2c1=O (stereo unspecified)	-1	-2	-10	0
COc1cc(OC)c2cc(C(=O)N[C@@H](Cc3ccccc3)C(=O)O)n(C)c2c1	2	2	2	-1
CCN(CC)c1ccc(/C=C(/C#N)c2nc3ccccc3[nH]2)c(OC(C)C)c1	0	-2	-219	158*

Screening results as filed in PubChem BioAssay.
